Experiments:
Assay in all cases: log2 ratio of Biotin-Ahx-Ub-VS probe labelling (fragment/DMSO); higher = less target engagement (more negative = stronger competition), active = hit call of the paper (q ≤ 0.05, log2 ratio ≤ -1)
Conditions in all cases: compound concentration: 200 uM; treatment time: 3 h
OTUD6B = target: T1, OTUD6B (UniProt Q8N6M0)
T1 sequence (whole entry): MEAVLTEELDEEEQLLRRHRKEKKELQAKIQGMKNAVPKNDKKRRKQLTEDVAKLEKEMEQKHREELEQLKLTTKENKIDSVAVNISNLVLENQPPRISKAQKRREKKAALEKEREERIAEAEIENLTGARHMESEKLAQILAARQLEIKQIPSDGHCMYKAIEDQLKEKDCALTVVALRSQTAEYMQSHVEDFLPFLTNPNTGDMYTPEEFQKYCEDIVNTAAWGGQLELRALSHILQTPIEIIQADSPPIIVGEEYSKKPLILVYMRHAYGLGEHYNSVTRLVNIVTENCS
Method in brief: (§1)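 The table lists average log2 ratios of fragment over vehicle, from an unpaired t-test on global-median-normalised Spectronaut label-free quantities. Proteins with ≥2 unique peptides were used. Samples were HEK293T lysate (495 µg) treated in triplicate with fragment at 200 µM or vehicle for 3 h, then with Biotin-Ahx-Ub-VS (0.5 µM final) for 1 h, with labelled DUBs NeutrAvidin-enriched and run by diaPASEF LC-MS/MS.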

OTUD7B = target: T2, OTUD7B (UniProt Q6GQQ9)
T2 sequence (whole entry): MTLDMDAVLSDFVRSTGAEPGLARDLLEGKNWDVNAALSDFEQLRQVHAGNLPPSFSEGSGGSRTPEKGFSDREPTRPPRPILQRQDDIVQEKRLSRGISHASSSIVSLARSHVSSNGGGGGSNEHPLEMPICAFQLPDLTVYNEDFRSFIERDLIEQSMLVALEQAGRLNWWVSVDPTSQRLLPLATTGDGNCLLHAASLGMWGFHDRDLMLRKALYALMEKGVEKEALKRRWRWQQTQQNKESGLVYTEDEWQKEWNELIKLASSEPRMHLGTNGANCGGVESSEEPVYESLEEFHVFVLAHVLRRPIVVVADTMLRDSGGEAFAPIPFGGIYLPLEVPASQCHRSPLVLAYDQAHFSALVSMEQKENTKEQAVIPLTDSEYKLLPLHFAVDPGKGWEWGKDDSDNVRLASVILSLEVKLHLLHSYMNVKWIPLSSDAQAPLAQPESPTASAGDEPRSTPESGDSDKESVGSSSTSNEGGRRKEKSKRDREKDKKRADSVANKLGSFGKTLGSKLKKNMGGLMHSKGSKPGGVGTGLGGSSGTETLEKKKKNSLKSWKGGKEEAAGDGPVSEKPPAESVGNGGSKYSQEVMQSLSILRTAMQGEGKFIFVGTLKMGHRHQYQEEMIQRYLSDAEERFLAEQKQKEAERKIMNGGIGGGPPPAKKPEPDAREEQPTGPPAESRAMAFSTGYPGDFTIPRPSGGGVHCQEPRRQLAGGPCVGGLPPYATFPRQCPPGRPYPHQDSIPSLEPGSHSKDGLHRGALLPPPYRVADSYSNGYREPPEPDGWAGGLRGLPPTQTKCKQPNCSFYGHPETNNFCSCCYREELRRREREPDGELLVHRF
Method in brief: as §1

PRPF8 = PRPF8 (UniProt Q6P2Q9)
Method in brief: as §1

PSMD7 = target: T3, PSMD7 (UniProt P51665)
T3 sequence (whole entry): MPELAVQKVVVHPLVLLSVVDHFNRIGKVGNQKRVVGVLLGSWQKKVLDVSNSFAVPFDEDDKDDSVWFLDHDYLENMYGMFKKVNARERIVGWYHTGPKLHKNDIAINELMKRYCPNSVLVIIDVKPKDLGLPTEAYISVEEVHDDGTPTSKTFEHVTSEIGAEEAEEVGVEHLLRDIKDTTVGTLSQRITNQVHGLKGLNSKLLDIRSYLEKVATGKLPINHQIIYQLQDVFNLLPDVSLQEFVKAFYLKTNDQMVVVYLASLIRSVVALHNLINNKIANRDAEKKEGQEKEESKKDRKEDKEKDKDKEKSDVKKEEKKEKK
Method in brief: as §1

UCHL1 = UCHL1 (UniProt P09936)
UCHL1, sequence (P09936 whole entry, looked up): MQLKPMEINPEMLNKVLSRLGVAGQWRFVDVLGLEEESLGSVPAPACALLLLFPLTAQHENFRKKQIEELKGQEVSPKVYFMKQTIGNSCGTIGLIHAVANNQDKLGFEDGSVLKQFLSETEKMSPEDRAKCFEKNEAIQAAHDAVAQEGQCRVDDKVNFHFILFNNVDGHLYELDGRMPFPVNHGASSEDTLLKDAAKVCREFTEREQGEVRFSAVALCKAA
Method in brief: as §1

UCHL3 = target: T4, UCHL3 (UniProt P15374)
T4 sequence (whole entry): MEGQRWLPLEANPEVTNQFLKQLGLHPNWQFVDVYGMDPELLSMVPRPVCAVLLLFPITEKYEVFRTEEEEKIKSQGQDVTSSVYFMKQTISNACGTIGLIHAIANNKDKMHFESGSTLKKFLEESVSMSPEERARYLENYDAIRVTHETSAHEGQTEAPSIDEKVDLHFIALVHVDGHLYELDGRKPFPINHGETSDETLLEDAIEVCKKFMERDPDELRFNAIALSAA
Method in brief: as §1

UCHL5 = target: T5, UCHL5 (UniProt Q9Y5K5)
T5 sequence (whole entry): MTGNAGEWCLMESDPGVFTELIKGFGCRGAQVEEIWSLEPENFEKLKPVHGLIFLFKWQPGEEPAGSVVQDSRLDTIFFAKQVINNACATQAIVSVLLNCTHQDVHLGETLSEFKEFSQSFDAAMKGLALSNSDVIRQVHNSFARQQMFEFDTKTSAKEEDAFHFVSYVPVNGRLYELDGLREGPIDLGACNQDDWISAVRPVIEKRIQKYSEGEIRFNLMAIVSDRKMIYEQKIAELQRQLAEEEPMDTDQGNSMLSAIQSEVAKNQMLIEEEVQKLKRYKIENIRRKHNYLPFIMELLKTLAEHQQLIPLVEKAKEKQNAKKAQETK
Method in brief: as §1

USP10 = USP10 (UniProt Q14694)
USP10, sequence (Q14694 whole entry): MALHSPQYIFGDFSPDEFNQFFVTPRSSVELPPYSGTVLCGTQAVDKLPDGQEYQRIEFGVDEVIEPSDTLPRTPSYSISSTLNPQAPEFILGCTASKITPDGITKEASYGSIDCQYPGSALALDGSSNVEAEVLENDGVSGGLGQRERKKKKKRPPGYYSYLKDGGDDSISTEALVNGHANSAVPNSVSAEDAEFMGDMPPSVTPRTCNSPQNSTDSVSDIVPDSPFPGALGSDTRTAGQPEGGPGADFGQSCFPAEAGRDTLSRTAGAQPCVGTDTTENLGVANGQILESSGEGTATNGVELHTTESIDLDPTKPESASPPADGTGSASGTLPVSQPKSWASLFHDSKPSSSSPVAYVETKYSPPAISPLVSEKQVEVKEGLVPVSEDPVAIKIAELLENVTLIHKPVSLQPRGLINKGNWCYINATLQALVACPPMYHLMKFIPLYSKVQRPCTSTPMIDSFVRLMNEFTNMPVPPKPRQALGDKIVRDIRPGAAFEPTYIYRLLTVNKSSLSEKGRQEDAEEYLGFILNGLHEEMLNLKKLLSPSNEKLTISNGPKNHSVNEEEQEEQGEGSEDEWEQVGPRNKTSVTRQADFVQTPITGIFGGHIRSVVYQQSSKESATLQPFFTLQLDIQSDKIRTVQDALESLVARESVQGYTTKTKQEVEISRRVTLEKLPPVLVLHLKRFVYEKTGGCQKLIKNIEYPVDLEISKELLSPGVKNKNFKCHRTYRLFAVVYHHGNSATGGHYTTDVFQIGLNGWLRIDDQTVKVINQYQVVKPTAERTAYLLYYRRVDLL
Method in brief: as §1

USP15 = target: T6, USP15 (UniProt Q9Y4E8)
T6 sequence (whole entry): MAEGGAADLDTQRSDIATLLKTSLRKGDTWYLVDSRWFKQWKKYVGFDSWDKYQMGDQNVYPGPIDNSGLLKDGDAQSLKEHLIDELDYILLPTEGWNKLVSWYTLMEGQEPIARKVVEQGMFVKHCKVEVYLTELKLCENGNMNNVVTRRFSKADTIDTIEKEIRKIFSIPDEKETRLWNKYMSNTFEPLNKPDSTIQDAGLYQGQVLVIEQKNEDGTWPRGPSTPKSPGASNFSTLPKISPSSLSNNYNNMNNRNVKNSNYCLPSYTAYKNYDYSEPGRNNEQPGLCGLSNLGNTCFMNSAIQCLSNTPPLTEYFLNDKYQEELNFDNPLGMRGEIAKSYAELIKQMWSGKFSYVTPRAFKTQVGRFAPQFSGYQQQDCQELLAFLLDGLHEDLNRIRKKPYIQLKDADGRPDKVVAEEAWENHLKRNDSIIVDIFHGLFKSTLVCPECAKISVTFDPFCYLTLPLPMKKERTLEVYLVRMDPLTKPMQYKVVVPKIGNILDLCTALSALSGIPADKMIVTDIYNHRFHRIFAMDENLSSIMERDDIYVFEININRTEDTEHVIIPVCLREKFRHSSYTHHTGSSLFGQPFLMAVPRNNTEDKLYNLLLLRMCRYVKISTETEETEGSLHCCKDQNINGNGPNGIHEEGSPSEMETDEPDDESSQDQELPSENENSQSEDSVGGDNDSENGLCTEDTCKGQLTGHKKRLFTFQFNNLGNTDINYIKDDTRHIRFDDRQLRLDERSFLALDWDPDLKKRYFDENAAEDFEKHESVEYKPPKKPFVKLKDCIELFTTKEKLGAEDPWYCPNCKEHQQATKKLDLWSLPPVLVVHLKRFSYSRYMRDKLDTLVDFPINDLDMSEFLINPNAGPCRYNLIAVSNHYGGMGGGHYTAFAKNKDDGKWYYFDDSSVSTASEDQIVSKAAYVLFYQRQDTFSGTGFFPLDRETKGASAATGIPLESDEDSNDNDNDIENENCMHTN
Method in brief: as §1

USP16 = USP16 (UniProt Q9Y5T5)
USP16, sequence (Q9Y5T5 whole entry, looked up): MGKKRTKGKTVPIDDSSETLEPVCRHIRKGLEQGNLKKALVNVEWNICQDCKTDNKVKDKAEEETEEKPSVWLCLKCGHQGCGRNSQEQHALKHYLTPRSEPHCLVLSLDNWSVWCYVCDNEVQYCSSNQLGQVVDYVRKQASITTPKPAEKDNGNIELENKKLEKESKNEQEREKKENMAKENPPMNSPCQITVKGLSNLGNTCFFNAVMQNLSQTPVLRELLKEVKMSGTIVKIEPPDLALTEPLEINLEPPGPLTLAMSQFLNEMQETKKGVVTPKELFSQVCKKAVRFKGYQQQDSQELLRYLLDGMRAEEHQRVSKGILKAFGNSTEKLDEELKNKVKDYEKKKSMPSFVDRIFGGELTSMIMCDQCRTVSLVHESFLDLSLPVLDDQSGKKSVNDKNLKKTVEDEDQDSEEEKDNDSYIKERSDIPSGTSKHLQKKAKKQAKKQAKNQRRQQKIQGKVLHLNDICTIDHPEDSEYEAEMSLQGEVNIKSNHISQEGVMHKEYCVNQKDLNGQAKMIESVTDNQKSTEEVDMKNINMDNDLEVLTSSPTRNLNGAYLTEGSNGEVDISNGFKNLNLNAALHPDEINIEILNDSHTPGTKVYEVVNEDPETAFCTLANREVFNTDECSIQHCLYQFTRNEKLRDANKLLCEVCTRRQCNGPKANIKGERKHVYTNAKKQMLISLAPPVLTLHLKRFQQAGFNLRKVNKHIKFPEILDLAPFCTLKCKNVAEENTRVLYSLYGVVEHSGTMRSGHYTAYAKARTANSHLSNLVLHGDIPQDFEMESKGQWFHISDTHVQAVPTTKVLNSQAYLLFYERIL
Method in brief: as §1

Measured: log2 ratio of Biotin-Ahx-Ub-VS probe labelling

Cl.O=C(CCl)N1CCn2cncc2C1
active: UCHL1 -1.37
inactive: OTUD6B -0.541 | OTUD7B -0.166 | PRPF8 0.208 | PSMD7 0.0226 | UCHL3 0.291 | UCHL5 0.0547 | USP10 -0.131 | USP15 -0.372 | USP16 -0.425

Source: the supplement of paper PMC11732987, “Enantioselective OTUD7B fragment discovery through chemoproteomics screening and high-throughput optimisation” (Communications Chemistry, 2025)
